This is an account of results in PubChem BioAssay AID430 (Sanford-Burnham Center for Chemical Genomics, 2006).

Screen size: about 63,000 compounds; about 1,100 (1.7%) were called active. Shown is part of a subset that was picked to be rich in actives. Results with a measured potency or affinity are listed apart. Unmarked numbers belong to inactive results. Rule as the data show it: active = cytotoxicity above about 50%; inactive = the rest.

A short description of the test: cytotoxicity in HPDE-C7 cells, cell-based, fluorescence, HTS (AID 430).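 Also: cells exposed to compound for 48 hours before viability readout; 0% = vehicle and 100% = reference cytotoxic drug.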 The following applies: HPDE-C7 pancreatic duct cells viability, at 10 µM, stronger effect = higher value.
On to `C=CCn1c(N)c(C(=O)NCc2ccco2)sc1=S`, for which the cytotoxicity was 2.4%.

In the case of `O=C1Cc2ccccc2C(=O)N1CCc1ccccc1`, the cytotoxicity is -14.2%.

Take `CCOC(=O)c1c(CN2CCN(C)CC2)n(C)c2cc(Br)c(OC)cc12`: the cytotoxicity was -10.2%.

Turning to `O=C(NC1CCCCC1)c1ccc(Cn2cc(Br)cn2)o1`, the cytotoxicity is -6.8%.

`COc1ccc(OC)c(C(c2nnnn2CC2CCCO2)N2CCN(C3CCCC3)CC2)c1` (stereo not drawn): the cytotoxicity is -10.4%.

With `C=CCOc1nc2c(c(=O)n(C)c(=O)n2C)n1Cc1ccc(Cl)cc1Cl`, the cytotoxicity is -22.3%.

As for `CCCN(CCC)c1nc2ccccc2nc1C(C#N)C(=O)OCCOC` (stereo not drawn), the cytotoxicity is -8.9%.

Regarding `Nc1ccc(N2CCCCC2)cc1N1CCCCC1`, the cytotoxicity is 37%.

As for `O=C(COC(=O)C1COc2ccccc2O1)NC(=O)NC1CCCC1` (stereo not drawn), the cytotoxicity was -11.8%.

Turning to `COc1ccc(S(=O)(=O)N2CCN(S(=O)(=O)c3ccc4c(c3)OCCO4)CC2)cc1C`, the cytotoxicity is -3.8%.

For `COCCSc1ccccc1C(=O)Nc1nncs1`, the cytotoxicity is -5.4%.

In the case of `CCCCCCn1c(SCC(=O)OC)nc2c1c(=O)[nH]c(=O)n2C`, the cytotoxicity was 3.9%.

Consider `CCN1C(=O)c2cccc3c(S(=O)(=O)Nc4nc(C)cs4)ccc1c23`, for which the cytotoxicity was 58.9% (active).

As to `CC(=O)Nc1ccc(C(=O)CSc2nc3ccccc3n2CC(=O)N2CCCC2)cc1`, the cytotoxicity was 5%.

For `CCOc1ccc(-c2cc(CCCC(=O)NCc3cccnc3)no2)cc1`, the cytotoxicity was -0.4%.

With `COCCNC(=O)C(c1ccc(Cl)cc1)N(C(=O)CCC(=O)Nc1ccccn1)C1CCCC1` (stereo not drawn), the cytotoxicity was -1.7%.

For the compound `CCC(=O)N1CCN(CCN=CC2=C(O)CC(C)(C)CC2=O)CC1`, the cytotoxicity is 5.7%.

Regarding `CCCCC(=O)c1c(O)c2ccccc2oc1=O`, the cytotoxicity is 9.3%.

As to `Cn1cc(C(=O)NC2CCCCC2)c(=O)c2cc(S(=O)(=O)N3CCCC3)ccc21`, the cytotoxicity is 6.5%.

`OCCN1CCN(C(c2cccs2)c2ccc3cccnc3c2O)CC1` (stereo not drawn): the cytotoxicity was 79.3% (active).

For the compound `Cc1cc(Cl)c2c(c1)[C@]1(C(=O)N2)[C@@H]2C(=O)N(Cc3ccccc3)C(=O)[C@@H]2[C@@H]2CCCN21`, the cytotoxicity was -13.3%.

Regarding `COc1cccc2sc(Nc3nnc(-c4ccccc4Cl)o3)nc12`, the cytotoxicity is 52.9% (active).

`COc1ccc(OC)c(NC(=O)c2cc3n(n2)C(C(F)(F)F)CC(c2ccc4c(c2)OCO4)N3)c1` (stereo not drawn): the cytotoxicity is 44.5%.

Take `COc1ccccc1N(CC(=O)Nc1ccc2c(c1)OCO2)S(=O)(=O)c1ccccc1`: the cytotoxicity was 7.5%.

Consider `Cc1cccc2cc(CN(CC3CCCO3)C(=O)NC3CCCCC3)c(=O)[nH]c12` (stereo not drawn), for which the cytotoxicity is -7.6%.

`COc1ccc(-c2nnc(-c3cccs3)o2)cc1OC`: the cytotoxicity is -10.3%.

Consider `COc1cc(C2C(C#N)=C(C)NC3=C2C(=O)c2ccccc23)cc(OC)c1OC` (stereo not drawn), for which the cytotoxicity was 76.3% (active).

Consider `CCCn1cnc2cc(NCc3cccc(OC)c3O)ccc21`, for which the cytotoxicity was 5.7%.

Regarding `CC1(C)CC(=O)C=C(Nc2cccc(O)c2)C1`, the cytotoxicity is 1.7%.

With `CSCCOC(=O)c1[nH]c2c(c1C)C(=O)CC(c1ccco1)C2` (stereo not drawn), the cytotoxicity is 64.9% (active).

For `COc1ccc(-n2c(Cc3cccn3C)nnc2SCC(=O)Nc2nccs2)cc1`, the cytotoxicity is 5.7%.

As for `CCOC(=O)C(C)Oc1cccc2c(=O)n(CC(=O)N3CCc4ccccc43)ccc12` (stereo not drawn), the cytotoxicity was -7.3%.

`C=CCn1c(SC(CCO)C(=O)NCc2ccco2)nc2sc3c(c2c1=O)CCC3` (stereo not drawn): the cytotoxicity is 6.3%.

With `Cn1nc(-c2ccc(N3CCCCC3)c(NC(=O)c3ccco3)c2)c2ccccc2c1=O`, the cytotoxicity was 64.9% (active).

For `CSc1nnc2n(-c3ccccc3)c(=O)c3c4c(sc3n12)CCC4`, the cytotoxicity is 11.5%.

On to `COc1ccc(CN2CCN(S(=O)(=O)c3ccccc3)CC2)c(OC)c1`, for which the cytotoxicity is -0.4%.

Turning to `O=C(Cc1ccc(-c2ccccc2)cc1)NCCN1CCOCC1`, the cytotoxicity was -11.8%.

In the case of `COc1nc(Nc2cccc(C(F)(F)F)c2)nc(OC)n1`, the cytotoxicity is -28.1%.

Turning to `CCOC(=O)C1=C(SCC(=O)Nc2ccccc2)NC(=O)C(C#N)C12CCCCC2` (stereo not drawn), the cytotoxicity was 1.9%.

Take `O=C(O)c1oc2ccc(Br)cc2c1-n1cccc1`: the cytotoxicity is 57.8% (active).

Turning to `COc1ccccc1C(=O)NCCn1cc(SCC(=O)Nc2nnc(C)s2)c2ccccc21`, the cytotoxicity is -8%.

As for `COc1ccc2nc(NCc3ccccc3)[nH]c2c1`, the cytotoxicity is 39.1%.

`Cc1nn(C)c(C)c1S(=O)(=O)N1CCC(C(=O)NC2CCCCCC2)CC1`: the cytotoxicity was 3.3%.

Regarding `Cc1noc(C)c1CSc1ncnc2ccccc12`, the cytotoxicity is 4.7%.

For `CCc1cc2c(=O)c(-c3ccc4c(c3)OCCO4)coc2cc1OC(=O)c1ccco1`, the cytotoxicity is 56.6% (active).

For the compound `Cc1nc(N)sc1-c1csc(Nc2ccccn2)n1`, the cytotoxicity was -12.4%.

In the case of `CCCCNC(=O)c1c(N)n(/N=C/c2cccnc2)c2nc3ccccc3nc12`, the cytotoxicity was 4%.

As for `Cn1c(NCC(O)c2ccccc2)nc2c1c(=O)n(Cc1ccc(Cl)cc1)c(=O)n2C` (stereo not drawn), the cytotoxicity was 53.2% (active).

For the compound `CCCCN(C)CCCNC(=O)c1ccc2c(c1)NC(=O)C(N1CCOCC1)S2` (stereo not drawn), the cytotoxicity is 2.3%.

On to `COc1ccc(-c2noc(-c3ccccc3Cl)n2)cc1OC`, for which the cytotoxicity was 0.6%.

As to `CCc1cc(=O)oc2cc(C)cc(O)c12`, the cytotoxicity is 0%.

As to `COC(=O)c1ccccc1NC(=O)Cn1cc2c(n1)CCC(C)C2` (stereo not drawn), the cytotoxicity is -7.1%.

Consider `CSCCC(C(=O)Nc1ccc2c(c1)OCO2)N1C(=O)c2ccccc2C1=O` (stereo not drawn), for which the cytotoxicity was 0.6%.

For `O=C(Oc1c(Cl)cc(Cl)c2cccnc12)N1CCCCC1`, the cytotoxicity was -1.1%.

Turning to `COc1ccccc1NC(=O)N(Cc1ccco1)Cc1cc2cc(C)cc(C)c2[nH]c1=O`, the cytotoxicity is 59.5% (active).

Turning to `C=CCN(CC=C)S(=O)(=O)c1ccc2nc(NC(=O)C(C)C)sc2c1`, the cytotoxicity is 76.7% (active).

Turning to `Cc1ccc2c(c1)c1c(n2CC(O)Cn2c(C)nc3ccccc32)C(=O)CCC1` (stereo not drawn), the cytotoxicity was -12.3%.

As to `CCC(=O)Nc1c(C#N)c2nc3ccccc3nc2n1C1CCCCC1`, the cytotoxicity was 2%.

Take `COc1cc(S(=O)(=O)N2CCCCC2)ccc1NC(=O)c1ccc(F)cc1`: the cytotoxicity was -7.1%.

As for `O=C(Nc1ccc(-c2noc(CCc3ccccc3)n2)cc1)c1ccco1`, the cytotoxicity was 6.6%.

`COc1ccc(-c2[nH]ncc2Oc2ccccc2OC)c(O)c1`: the cytotoxicity was 6.8%.

`COCCn1nnnc1C(c1ccc(OC)cc1OC)N1CCN(c2ccccc2)CC1` (stereo not drawn): the cytotoxicity was -2%.

Take `COc1ccccc1-c1nnc(SCC(=O)Nc2c(Cl)cccc2Cl)o1`: the cytotoxicity is -1.3%.

Take `CCOC(=O)c1c(C)c(C(=O)Nc2ccc(N(C)C)cc2)c(C)n1CC`: the cytotoxicity is 54.2% (active).

With `Cc1cc(NC(=O)CSc2nnc(Cn3c(=O)sc4ccccc43)n2-c2ccccc2C)no1`, the cytotoxicity was -24.2%.

Consider `Cc1nn(C)cc1C1C2=C(CC(C)(C)CC2=O)OC2=C1C(=O)CC(C)(C)C2`, for which the cytotoxicity was -12.3%.

For the compound `COC(=O)c1ccccc1OC(=O)c1ccc(Br)o1`, the cytotoxicity was 7.5%.

As to `O=C1CC(N2CCOCC2)C(=O)N1CCc1ccccc1` (stereo not drawn), the cytotoxicity is 5.1%.
